Here are results for seven molecules from ChEMBL document CHEMBL1961873, “Compounds: GSK PKIS; Assays: Nanosyn kinase panel” (2012).

What is called inhibition is the drop in the measured response relative to a control, in per cent.

The test system of experiment [1] is Tyrosine-protein kinase ABL1 (Homo sapiens), P00519 [T315I]. To be noted: at 1 µM.
The subject of experiment [2] is Tyrosine-protein kinase ABL1 (Homo sapiens), P00519 [Y253F]. Conditions: at 0.1 µM.
Experiment [3] has the same test system. To be noted: at 1 µM.
Experiment [4] has as its target Tyrosine-protein kinase ABL1 (Homo sapiens) (UniProt P00519). Conditions: at 0.1 µM.
Experiment [5] has the same target. Conditions: at 1 µM.
The target of experiment [6] is ALK tyrosine kinase receptor (Homo sapiens) (UniProt Q9UM73). Conditions: at 0.1 µM.
ALK tyrosine kinase receptor (Homo sapiens), sequence (Q9UM73 19-1620 limits assumed): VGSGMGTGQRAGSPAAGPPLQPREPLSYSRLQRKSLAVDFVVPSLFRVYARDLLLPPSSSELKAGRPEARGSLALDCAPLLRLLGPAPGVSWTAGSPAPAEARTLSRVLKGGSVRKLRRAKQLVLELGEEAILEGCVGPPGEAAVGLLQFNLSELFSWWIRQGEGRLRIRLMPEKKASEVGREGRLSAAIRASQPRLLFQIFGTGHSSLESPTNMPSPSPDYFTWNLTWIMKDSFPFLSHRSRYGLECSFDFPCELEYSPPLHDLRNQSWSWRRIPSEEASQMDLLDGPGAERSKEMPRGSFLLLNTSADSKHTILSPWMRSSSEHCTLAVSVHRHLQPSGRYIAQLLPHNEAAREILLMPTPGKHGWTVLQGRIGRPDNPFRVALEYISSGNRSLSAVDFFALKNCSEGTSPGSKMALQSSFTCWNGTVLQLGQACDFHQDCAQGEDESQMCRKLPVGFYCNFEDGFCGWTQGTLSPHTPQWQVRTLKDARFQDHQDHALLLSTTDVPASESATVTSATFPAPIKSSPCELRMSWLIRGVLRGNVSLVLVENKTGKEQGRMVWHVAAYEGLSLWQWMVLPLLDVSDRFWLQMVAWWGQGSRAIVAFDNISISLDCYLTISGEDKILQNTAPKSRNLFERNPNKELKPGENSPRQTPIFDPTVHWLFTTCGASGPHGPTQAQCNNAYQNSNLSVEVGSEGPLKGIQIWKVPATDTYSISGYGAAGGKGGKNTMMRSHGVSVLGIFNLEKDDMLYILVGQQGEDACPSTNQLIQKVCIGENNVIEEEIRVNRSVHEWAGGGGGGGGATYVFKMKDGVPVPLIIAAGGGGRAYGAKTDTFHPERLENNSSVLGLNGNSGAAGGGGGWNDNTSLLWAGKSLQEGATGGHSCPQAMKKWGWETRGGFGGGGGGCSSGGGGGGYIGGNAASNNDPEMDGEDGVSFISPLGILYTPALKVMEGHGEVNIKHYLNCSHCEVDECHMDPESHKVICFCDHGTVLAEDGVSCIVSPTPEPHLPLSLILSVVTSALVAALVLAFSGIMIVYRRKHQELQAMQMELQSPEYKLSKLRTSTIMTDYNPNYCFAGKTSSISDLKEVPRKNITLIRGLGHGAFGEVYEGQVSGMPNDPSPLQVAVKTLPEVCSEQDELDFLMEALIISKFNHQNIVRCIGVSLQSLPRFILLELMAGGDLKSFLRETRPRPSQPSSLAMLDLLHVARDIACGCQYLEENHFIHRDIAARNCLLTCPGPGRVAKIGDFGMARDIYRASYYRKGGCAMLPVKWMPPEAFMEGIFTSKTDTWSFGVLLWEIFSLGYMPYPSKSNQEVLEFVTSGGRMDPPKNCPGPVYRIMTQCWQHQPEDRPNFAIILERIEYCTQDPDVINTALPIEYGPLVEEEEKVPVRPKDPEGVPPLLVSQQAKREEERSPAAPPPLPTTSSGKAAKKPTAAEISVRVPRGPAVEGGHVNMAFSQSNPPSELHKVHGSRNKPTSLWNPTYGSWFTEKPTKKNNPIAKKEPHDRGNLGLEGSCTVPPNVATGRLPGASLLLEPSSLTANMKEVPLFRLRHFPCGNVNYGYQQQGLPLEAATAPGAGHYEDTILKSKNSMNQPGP
The target is the same in experiment [7]. To be noted: at 1 µM.
In experiment [8] the target is Tyrosine-protein kinase ABL2 (Homo sapiens) (UniProt P42684). To be noted: at 0.1 µM.
Tyrosine-protein kinase ABL2 (Homo sapiens), sequence (P42684 whole entry): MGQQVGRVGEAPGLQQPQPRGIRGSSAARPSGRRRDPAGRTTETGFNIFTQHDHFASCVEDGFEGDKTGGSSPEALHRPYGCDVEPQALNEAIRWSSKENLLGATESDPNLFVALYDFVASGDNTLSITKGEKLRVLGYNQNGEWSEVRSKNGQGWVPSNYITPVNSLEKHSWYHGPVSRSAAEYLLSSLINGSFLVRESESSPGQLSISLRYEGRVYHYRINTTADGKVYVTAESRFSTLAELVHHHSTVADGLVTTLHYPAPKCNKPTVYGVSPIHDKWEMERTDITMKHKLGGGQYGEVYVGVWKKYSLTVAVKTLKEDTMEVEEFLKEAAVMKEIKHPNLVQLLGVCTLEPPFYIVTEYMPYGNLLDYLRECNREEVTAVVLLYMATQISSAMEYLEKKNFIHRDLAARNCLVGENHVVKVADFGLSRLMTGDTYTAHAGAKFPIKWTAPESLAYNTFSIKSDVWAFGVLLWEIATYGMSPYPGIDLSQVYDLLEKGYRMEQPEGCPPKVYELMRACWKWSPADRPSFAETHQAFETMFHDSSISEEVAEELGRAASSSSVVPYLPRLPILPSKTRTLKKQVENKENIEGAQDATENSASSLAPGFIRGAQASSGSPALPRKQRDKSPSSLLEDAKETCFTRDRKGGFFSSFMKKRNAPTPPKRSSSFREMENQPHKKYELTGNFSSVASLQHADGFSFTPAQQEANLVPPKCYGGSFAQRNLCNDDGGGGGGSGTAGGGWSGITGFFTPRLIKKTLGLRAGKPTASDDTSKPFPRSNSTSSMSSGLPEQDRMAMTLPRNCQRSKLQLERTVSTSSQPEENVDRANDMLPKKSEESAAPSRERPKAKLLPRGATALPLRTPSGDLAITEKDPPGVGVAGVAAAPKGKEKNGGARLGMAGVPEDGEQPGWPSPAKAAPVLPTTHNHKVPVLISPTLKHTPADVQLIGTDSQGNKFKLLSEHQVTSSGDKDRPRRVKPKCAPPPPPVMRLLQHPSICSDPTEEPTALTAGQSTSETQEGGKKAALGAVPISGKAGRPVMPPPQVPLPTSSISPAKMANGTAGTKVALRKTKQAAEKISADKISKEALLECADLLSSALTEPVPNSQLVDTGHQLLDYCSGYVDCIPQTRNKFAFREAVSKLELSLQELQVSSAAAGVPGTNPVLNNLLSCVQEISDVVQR
For experiment [9] the target is unchanged. Conditions: at 1 µM.
Experiment [10] addresses Tyrosine-protein kinase receptor UFO (Homo sapiens) (UniProt P30530). Conditions: at 0.1 µM.
Experiment [11] addresses Tyrosine-protein kinase Blk (Homo sapiens) (UniProt P51451). To be noted: at 0.1 µM.
For experiment [12] the target is unchanged. To be noted: at 1 µM.
For experiment [13], the target named is T1, Cytoplasmic tyrosine-protein kinase BMX (Homo sapiens) (UniProt P51813).
T1 sequence (whole entry): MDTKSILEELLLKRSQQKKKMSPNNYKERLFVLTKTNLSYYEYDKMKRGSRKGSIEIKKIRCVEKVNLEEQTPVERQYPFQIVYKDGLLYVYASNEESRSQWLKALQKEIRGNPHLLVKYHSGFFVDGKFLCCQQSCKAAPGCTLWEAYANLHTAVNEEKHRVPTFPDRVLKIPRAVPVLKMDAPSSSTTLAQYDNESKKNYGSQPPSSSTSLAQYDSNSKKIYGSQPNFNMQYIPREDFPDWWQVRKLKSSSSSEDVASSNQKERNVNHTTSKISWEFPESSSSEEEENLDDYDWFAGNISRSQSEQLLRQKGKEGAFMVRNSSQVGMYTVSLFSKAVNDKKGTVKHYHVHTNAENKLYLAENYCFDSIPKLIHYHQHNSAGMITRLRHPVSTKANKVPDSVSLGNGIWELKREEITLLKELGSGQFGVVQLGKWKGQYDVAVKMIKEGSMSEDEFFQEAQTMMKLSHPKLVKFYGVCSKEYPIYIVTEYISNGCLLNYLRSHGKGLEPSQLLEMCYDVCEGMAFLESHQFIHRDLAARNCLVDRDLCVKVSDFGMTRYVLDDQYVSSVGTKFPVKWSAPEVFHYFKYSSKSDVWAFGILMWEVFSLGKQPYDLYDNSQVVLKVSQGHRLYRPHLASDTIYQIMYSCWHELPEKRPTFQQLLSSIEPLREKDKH
Conditions: at 0.1 µM.

Experiment [14] has as its target T1, Cytoplasmic tyrosine-protein kinase BMX (Homo sapiens). To be noted: at 1 µM.
The target of experiment [15] is Protein-tyrosine kinase 6 (Homo sapiens) (UniProt Q13882). Conditions: at 0.1 µM.
Protein-tyrosine kinase 6 (Homo sapiens), sequence (Q13882 whole entry, looked up): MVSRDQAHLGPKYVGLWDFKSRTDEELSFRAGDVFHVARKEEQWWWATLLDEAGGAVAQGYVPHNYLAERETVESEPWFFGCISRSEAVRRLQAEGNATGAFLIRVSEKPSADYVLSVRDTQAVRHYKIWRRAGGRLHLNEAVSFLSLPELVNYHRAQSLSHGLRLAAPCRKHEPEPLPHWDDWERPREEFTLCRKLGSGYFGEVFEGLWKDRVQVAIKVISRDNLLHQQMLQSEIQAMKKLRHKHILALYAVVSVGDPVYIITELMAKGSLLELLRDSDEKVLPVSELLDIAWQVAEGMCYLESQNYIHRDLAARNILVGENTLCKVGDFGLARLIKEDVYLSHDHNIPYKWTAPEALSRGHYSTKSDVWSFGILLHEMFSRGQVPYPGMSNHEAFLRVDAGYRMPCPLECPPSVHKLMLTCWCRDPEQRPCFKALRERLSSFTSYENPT
Experiment [16] has the same target. To be noted: at 1 µM.
Experiment [17] deals with Tyrosine-protein kinase BTK (Homo sapiens) (UniProt Q06187). To be noted: at 0.1 µM.
Experiment [18] has the same target. To be noted: at 1 µM.
Experiment [19] addresses Tyrosine-protein kinase CSK (Homo sapiens) (UniProt P41240). To be noted: at 0.1 µM.
The target in experiment [20] is Tyrosine-protein kinase receptor UFO (Homo sapiens) (UniProt P30530). To be noted: at 1 µM.
Tyrosine-protein kinase receptor UFO (Homo sapiens), sequence (P30530 whole entry): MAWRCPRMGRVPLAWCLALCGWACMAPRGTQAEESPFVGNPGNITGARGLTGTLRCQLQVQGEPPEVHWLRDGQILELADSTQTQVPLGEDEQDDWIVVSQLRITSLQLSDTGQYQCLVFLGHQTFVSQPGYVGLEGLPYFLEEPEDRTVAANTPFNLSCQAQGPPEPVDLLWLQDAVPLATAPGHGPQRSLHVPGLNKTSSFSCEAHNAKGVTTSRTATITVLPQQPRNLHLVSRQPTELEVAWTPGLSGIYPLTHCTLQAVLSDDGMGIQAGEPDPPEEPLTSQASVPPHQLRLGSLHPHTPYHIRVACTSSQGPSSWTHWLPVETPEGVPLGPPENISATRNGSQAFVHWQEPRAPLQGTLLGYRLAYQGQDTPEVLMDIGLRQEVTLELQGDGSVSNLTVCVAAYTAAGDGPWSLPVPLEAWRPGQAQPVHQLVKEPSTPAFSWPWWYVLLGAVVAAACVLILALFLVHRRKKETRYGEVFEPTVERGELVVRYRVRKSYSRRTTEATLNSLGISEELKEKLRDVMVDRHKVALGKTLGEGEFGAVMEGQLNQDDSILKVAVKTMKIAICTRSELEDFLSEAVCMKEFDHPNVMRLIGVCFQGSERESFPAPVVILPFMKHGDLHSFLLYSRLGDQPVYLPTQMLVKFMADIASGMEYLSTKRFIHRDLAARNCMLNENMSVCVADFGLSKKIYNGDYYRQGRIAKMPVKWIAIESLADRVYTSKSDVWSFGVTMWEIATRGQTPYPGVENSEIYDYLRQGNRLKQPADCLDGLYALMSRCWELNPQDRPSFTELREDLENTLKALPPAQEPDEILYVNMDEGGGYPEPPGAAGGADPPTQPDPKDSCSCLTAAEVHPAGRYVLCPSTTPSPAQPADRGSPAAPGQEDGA

SMILES strings stand for the structures.

Tyrosine-protein kinase CSK (Homo sapiens), sequence (P41240 2-450 limits assumed): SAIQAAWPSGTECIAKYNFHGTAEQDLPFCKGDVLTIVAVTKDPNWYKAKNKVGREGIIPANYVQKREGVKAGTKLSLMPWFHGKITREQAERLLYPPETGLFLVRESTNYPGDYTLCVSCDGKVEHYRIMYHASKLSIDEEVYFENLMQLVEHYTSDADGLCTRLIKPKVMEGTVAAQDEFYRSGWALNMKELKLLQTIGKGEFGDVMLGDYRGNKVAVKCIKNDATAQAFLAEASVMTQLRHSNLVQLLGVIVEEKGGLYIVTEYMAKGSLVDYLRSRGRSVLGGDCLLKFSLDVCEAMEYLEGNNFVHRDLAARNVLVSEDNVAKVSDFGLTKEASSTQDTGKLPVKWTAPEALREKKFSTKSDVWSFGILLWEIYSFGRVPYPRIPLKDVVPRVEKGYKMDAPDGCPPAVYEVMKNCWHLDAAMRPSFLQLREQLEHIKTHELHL
Tyrosine-protein kinase Blk (Homo sapiens), sequence (P51451 2-505 limits assumed): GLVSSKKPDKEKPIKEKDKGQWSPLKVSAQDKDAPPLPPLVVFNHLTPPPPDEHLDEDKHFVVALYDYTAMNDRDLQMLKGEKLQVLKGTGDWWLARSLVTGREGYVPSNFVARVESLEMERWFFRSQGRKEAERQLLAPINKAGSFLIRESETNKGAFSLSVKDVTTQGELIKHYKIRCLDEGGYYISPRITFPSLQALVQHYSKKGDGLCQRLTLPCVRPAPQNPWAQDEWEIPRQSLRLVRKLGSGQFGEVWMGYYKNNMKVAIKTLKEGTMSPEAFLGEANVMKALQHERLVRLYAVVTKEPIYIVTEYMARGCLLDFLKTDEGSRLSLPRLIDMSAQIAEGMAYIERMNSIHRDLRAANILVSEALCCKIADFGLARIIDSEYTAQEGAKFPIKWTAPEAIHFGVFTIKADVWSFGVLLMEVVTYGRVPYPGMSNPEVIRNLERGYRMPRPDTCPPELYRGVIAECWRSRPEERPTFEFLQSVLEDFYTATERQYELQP

Regarding `O=C1Nc2ccccc2/C1=C/Nc1ccc2[nH]c(=O)[nH]c2c1`, the inhibition in experiment [1] amounted to 23.7%; in experiment [2], 9.65%; in [3], 23.3%; in [4], 8.95%; in [5], 25.8%; in experiment [6], 2.88%. For the same molecule, the inhibition is 16.4% in experiment [7]; 7.75% in experiment [8]; 19.4% in experiment [9]; -8.65% in [10]; 7.96% in experiment [11]; 33% in experiment [12]. Moreover, the inhibition in [13] is 5.38%; in experiment [14] it was 7.7%; in [15], 4.56%; in experiment [16], 8.06%; in [17], 0.87%; in experiment [18] it was 4.29%. Moreover, the inhibition in experiment [19] stood at 6.52%.

As to `Cc1ccc2c(-c3ccnc(Nc4ccc5c(c4)OCCO5)n3)c(-c3ccc(C(F)(F)F)cc3)nn2n1`, the inhibition was -0.15% in experiment [1]; 0.22% in [2]; 4.3% in experiment [3]; 2.59% in [4]; 4.52% in [5]; 2.45% in [6]. The inhibition in [7] is 1.5%; in experiment [8], 2.56%; in experiment [9], 5%; in experiment [10] it was 0.41%; in [20] it was 1.14%; in [11], 3.28%. For the same molecule, the inhibition in [12] is 4.48%; in [14], 0.94%; in [15], 0.39%; in experiment [16], 3.26%; in experiment [17], 0.75%; in [18], 1.71%. In experiment [19], the inhibition was -2.99%.

As for `COc1ccc(-c2nn3ncccc3c2-c2ccnc(Nc3cccc(C(F)(F)F)c3)n2)cc1`, the inhibition in experiment [1] turned out to be 5.9%; in [2] it was 1.53%; in [3] it was 5.56%; in [4], 5.5%; in experiment [5], 4%; in experiment [6] it was 3.3%. The inhibition was 5.15% in experiment [7]; 2.28% in experiment [8]; 6.55% in [9]; -4.48% in experiment [10]; -2.69% in experiment [20]; 2.61% in experiment [11]. Further, the inhibition is 7.74% in experiment [12]; 2.37% in [13]; -4.27% in experiment [14]; 2.5% in experiment [15]; 17.9% in experiment [16]; 0.09% in experiment [17]. The results for the inhibition in experiment [18] and in [19] were 1.7% and 2.1%, respectively.

Take `COc1cc2ncnc(Nc3ccc(C)c(O)c3)c2cc1OC`: the inhibition stood at 68.2% in experiment [1]; 53.7% in experiment [2]; 89.5% in experiment [3]; 36.1% in experiment [4]; 78.5% in experiment [5]; 4.66% in [6]. Also, the inhibition was 13.8% in experiment [7]; 15.8% in experiment [8]; 65.2% in [9]; -6.97% in experiment [10]; 7.68% in experiment [11]; 49% in experiment [12]. Besides, the inhibition was 6.28% in experiment [13]; 13% in [14]; 17.5% in experiment [15]; 65.5% in experiment [16]; 0.81% in [17]; 15.9% in [18]. Besides, in [19], the inhibition was determined as 5.1%.

With `NC(=O)c1sc(-n2cnc3ccccc32)cc1OCc1ccccc1Br`, the inhibition in experiment [1] amounted to 4.17%; in experiment [2] it was 2.98%; in experiment [3], 5.62%; in experiment [4], 4.27%; in experiment [5] it was 9.67%; in experiment [6], 4.26%. The inhibition in experiment [7] is 6.94%; in experiment [8], 4.44%; in [9], 7.23%; in experiment [10] it was -6.14%; in experiment [20] it was -4.14%; in [11] it was 2.16%. The inhibition in [12] was 3.7%; in [13], 3.03%; in experiment [14] it was 4.96%; in [15] it was 1.74%; in [16], 7.25%; in experiment [17], -0.65%. Further, the inhibition in experiment [18] was -0.19%; in experiment [19] it was 1.13%.

Turning to `c1ccc(Cc2nc3ccc(Nc4ncnc5ccccc45)cc3[nH]2)cc1`, the inhibition stood at 4.4% in [1]; 5.92% in experiment [2]; 6.3% in [3]; 4.49% in experiment [4]; 11.3% in experiment [5]; 1.23% in [6]. The inhibition was 5.36% in [7]; 2.8% in experiment [8]; 9.97% in [9]; -5.03% in experiment [10]; -3.16% in [20]; 2.78% in [11]. Moreover, the inhibition in [12] turned out to be 7.6%; in [13], 5.75%; in experiment [14], 5.59%; in experiment [15], 5.48%; in experiment [16], 5.84%; in [17], 0.25%. Also, the inhibition in [18] is 1.7%; in [19], 8.17%.

`NS(=O)(=O)c1ccc(-c2cc3ccncc3cc2OCc2ccccc2)cc1`: the inhibition was determined as 3.49% in experiment [1]; 5.3% in [2]; 3.98% in experiment [3]; 3.52% in experiment [4]; 7.38% in [5]; 4.77% in [6]. The inhibition in experiment [7] is 15.5%; in experiment [8], 3.51%; in experiment [9] it was 6.27%; in [10], -5.69%; in [20], -1.13%; in experiment [11], 2.2%. Also, the inhibition in experiment [12] is 3.91%; in experiment [13], 4.23%; in experiment [14], 4.75%; in experiment [15], 2.61%; in [16], 5.54%; in experiment [17], 0.49%. Besides, the inhibition in [18] was -0.08%; in experiment [19], 4.58%.
